According to PubChem BioAssay AID588676 (Johns Hopkins Ion Channel Center, 2011):
Among all 310,000 compounds or so, about 3,900 (1.3%) were called active.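 How the source made its calls: active means calcium-response B-score plate-corrected more than 3 library SD below zero, starting fluorescence within 5 deviations, no agonist response on first addition; inactive means the rest.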 Only a selection was taken, and actives are over-represented in it overall.

target: Mas-related G-protein coupled receptor member X1 (Homo sapiens) (UniProt Q96LB2); assay: blockade of BAM8-22-evoked MrgX1 calcium response – HEK293 cells, Fluo-4 calcium flux, primary screen (AID 588676); conditions: Fluo-4, BAM8-22 antagonism, at 10 µM; hits give low values;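 on B-score: peak minus trough fluorescence over baseline after final BAM8-22 challenge near maximal dose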
Sequence (Q96LB2 whole entry, looked up): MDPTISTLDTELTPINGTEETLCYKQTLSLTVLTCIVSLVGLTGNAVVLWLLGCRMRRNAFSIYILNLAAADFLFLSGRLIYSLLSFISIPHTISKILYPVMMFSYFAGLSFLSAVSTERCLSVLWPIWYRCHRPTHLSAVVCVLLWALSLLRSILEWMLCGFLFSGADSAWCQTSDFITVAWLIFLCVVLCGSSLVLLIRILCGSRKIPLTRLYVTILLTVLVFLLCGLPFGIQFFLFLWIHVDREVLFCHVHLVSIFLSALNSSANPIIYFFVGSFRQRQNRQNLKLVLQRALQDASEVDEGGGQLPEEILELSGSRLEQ

**Q.** For `CCCOc1ccc(CNC(=O)C2CCN(c3nn4c(=O)cc(C)nc4s3)CC2)cc1`, which B-score is on record?
**A.** inactive

**Q.** Which B-score does the source give for `Cc1ccc(N=C2NC(=O)/C(=C/C=C/c3ccco3)S2)cc1C` here?
**A.** inactive

**Q.** How did the B-score turn out when `O=C(Cc1ccc(Br)cc1)N1CCN(c2ccccn2)CC1` was run?
**A.** inactive

**Q.** With `Cc1cc(NC(=O)/C=C/C(=O)N(c2ccccc2C)C(C(=O)NC2CCCC2)c2ccc(F)cc2)no1` (stereo unspecified) as the compound, how does the B-score read?
**A.** inactive

**Q.** With `Cc1cc(-c2ccc(S(=O)(=O)N3CCN(c4cccc(C(F)(F)F)c4)CC3)s2)on1` as the compound, how does the B-score read?
**A.** inactive

**Q.** How did the B-score turn out when `CCC(=O)N(C)C(c1ccccc1Cl)c1nnnn1-c1c(C)cccc1C` (stereo unspecified) was run?
**A.** inactive

**Q.** Which B-score does the source give for `COC(=O)c1cccnc1NC(=S)NC(C)C` here?
**A.** inactive

**Q.** With `CCC(C(=O)NC1CCCCC1)N(C(=O)c1snc(C(N)=O)c1N)c1ccc(OC)cc1OC` (stereo unspecified) as the compound, how does the B-score read?
**A.** inactive

**Q.** Which B-score does the source give for `CCOCCCn1c(NN)nc2ccccc2c1=O` here?
**A.** inactive

**Q.** Which B-score does the source give for `CCOC(=O)c1cc(NC(=O)SCC(=O)O)c(C)nc1C` here?
**A.** inactive

**Q.** With `COc1ccccc1CNC(=O)C1CCCN(S(=O)(=O)c2cccc3cccnc23)C1` (stereo unspecified) as the compound, how does the B-score read?
**A.** inactive

**Q.** For `COc1ccc(/C(O)=C2\C(=O)C(=O)N(Cc3ccco3)C2c2ccc(OC)cc2OC)cc1` (stereo unspecified), which B-score is on record?
**A.** inactive

**Q.** For `Cc1cccc(-n2c(Cc3cc(=O)[nH]c(=O)[nH]3)nnc2SCC(=O)Nc2cccc(C(F)(F)F)c2)c1`, which B-score is on record?
**A.** inactive

**Q.** How did the B-score turn out when `O=C(O)c1ccc2c(c1)C(=O)N(NC(=O)c1ccc(O)cc1)C2=O` was run?
**A.** inactive

**Q.** Which B-score does the source give for `Cc1nn(C)c(C)c1Sc1ccccc1N` here?
**A.** inactive

**Q.** `CC(=O)Nc1ccc(Oc2ccc3c(c2)C(=O)NC3=O)cc1` was tested. Which B-score did it give?
**A.** inactive

**Q.** Which B-score does the source give for `CCC(=O)NC(NCC1CCCO1)C(Cl)(Cl)Cl` (stereo unspecified) here?
**A.** inactive

**Q.** Which B-score does the source give for `COc1ccc(-c2ocnc2C(=O)Nc2ccc3c(c2)CCC3)cc1` here?
**A.** inactive

**Q.** `O=C(Cc1ccccc1)Nc1c(C(=O)N2CCCCCC2)cnn1-c1ccccc1` was tested. Which B-score did it give?
**A.** inactive

**Q.** `O=[N+]([O-])c1ccc2c(c1)C(N1CCOCC1)/C(=C/C1(O)CCCCC1)O2` (stereo unspecified) was tested. Which B-score did it give?
**A.** inactive

**Q.** For `COc1ccc2c(c1)[C@H]1[C@H](CO2)[C@H](c2ccccc2)[C@]2(C)C(=O)Nc3cc(F)c(F)cc3C(=O)N12`, which B-score is on record?
**A.** inactive

**Q.** Which B-score does the source give for `Cc1ccc(S(=O)(=O)NC(=O)Nc2nc(-c3ccc(F)c(F)c3)cs2)cc1` here?
**A.** inactive

**Q.** How did the B-score turn out when `Cc1cccc2c1-c1sc(C(=O)NCCCN3CCc4ccccc4C3)cc1CO2` was run?
**A.** inactive

**Q.** With `Cc1ccc(C(=O)NC2CCN(C(=O)Nc3ccccc3Cl)CC2)cc1` as the compound, how does the B-score read?
**A.** inactive

**Q.** How did the B-score turn out when `CN(CCc1ccccn1)C(=O)CCC1CCCN(Cc2ccccc2OC(F)F)C1` (stereo unspecified) was run?
**A.** inactive

**Q.** Which B-score does the source give for `CC(C)OCCCNc1ncnc2c1[nH]c1ccc(F)cc12` here?
**A.** -12 (active)

**Q.** For `NC(=O)c1ccccc1N=Cc1ccc2ccccc2c1`, which B-score is on record?
**A.** inactive

**Q.** How did the B-score turn out when `C[C@@H](NC(=O)[C@@H]1Cc2ccccc2CN1)C(=O)NC1CCCC1` was run?
**A.** inactive

**Q.** For `COCCCN(C(=O)Cn1ncc2c(=O)oc3ccc(C)cc3c21)C(C)c1ccncc1` (stereo unspecified), which B-score is on record?
**A.** -9.22 (active)

**Q.** For `CN(C)S(=O)(=O)c1ccc(N2CCCC2)c(C(=O)Nc2cccc(F)c2)c1`, which B-score is on record?
**A.** inactive

**Q.** `Nc1cc(OC(=O)c2ccccc2Br)nn1S(=O)(=O)c1ccccc1` was tested. Which B-score did it give?
**A.** inactive

**Q.** Which B-score does the source give for `CCCCCCCCCCOC(=O)Cn1c(COc2ccc(C)cc2)[n+](C)c2ccccc21` here?
**A.** -10.1 (active)

**Q.** For `CCOC(=O)C1C(c2ccc(Cl)cc2)NC(=S)NC1(O)C(F)(F)F` (stereo unspecified), which B-score is on record?
**A.** inactive

**Q.** `CCCCOC(=O)CNc1nnc(SCC(=O)OCC)[nH]c1=O` was tested. Which B-score did it give?
**A.** -10.5 (active)

**Q.** For `CCN(CC)c1ccc(NC(=O)CN2CCN(c3ccccn3)CC2)cc1`, which B-score is on record?
**A.** inactive

**Q.** Which B-score does the source give for `Cc1ccc2nc(-c3ccc(NC(=O)CN(C)S(=O)(=O)c4ccccc4)cc3)sc2c1` here?
**A.** -4.7 (active)

**Q.** `Cc1ccc(S(=O)(=O)Nc2nc3ccccc3nc2N2CCc3ccccc3C2)cc1` was tested. Which B-score did it give?
**A.** inactive

**Q.** For `CCOC(=O)[C@H]1[C@H]2COc3ccc(OC)cc3[C@@H]2N2C(=O)c3ccc(F)cc3NC(=O)[C@@]12C`, which B-score is on record?
**A.** inactive

**Q.** For `FC(F)(F)c1cc(-c2cccs2)nc(NCc2ccco2)n1`, which B-score is on record?
**A.** -5.29 (active)

**Q.** Which B-score does the source give for `COCCNC(=O)Nc1ccc2nc(-c3ccco3)c(-c3ccco3)nc2c1` here?
**A.** -6.82 (active)

**Q.** Which B-score does the source give for `NC(=O)C1(C(N)=O)OC1c1ccc(Cl)cc1Cl` (stereo unspecified) here?
**A.** inactive

**Q.** For `C=CCn1cnc2scc(-c3ccccc3)c2c1=O`, which B-score is on record?
**A.** inactive

**Q.** For `COc1ccc2c3c1O[C@H]1C[C@@H](O)C=C[C@@]31CCN(C)C2`, which B-score is on record?
**A.** inactive

**Q.** With `CCOC(=O)C1=C(O)/C(=C/c2cc(C)n(-c3ccccc3)c2C)N=C1C` as the compound, how does the B-score read?
**A.** -4.95 (active)

**Q.** For `Cc1ccc(C)n1NC(=O)c1ccc([N+](=O)[O-])cc1`, which B-score is on record?
**A.** inactive

**Q.** For `Cc1ccccc1OCC(=O)Nc1nnc(S(=O)(=O)N2CCCC2)s1`, which B-score is on record?
**A.** inactive

**Q.** `CCc1[nH]nc(C(=O)N2CCCC(CO)(Cc3ccc(F)cc3F)C2)c1C` (stereo unspecified) was tested. Which B-score did it give?
**A.** inactive

**Q.** How did the B-score turn out when `Cc1ccc(S(=O)(=O)NNC(=O)/C=C/c2cccc(F)c2)cc1` was run?
**A.** inactive

**Q.** For `CCOc1ccc(C(CC(=O)O)n2cnnn2)cc1OC` (stereo unspecified), which B-score is on record?
**A.** inactive

**Q.** With `CCOC(=O)c1c(NC(=O)CNC2CCCc3ccccc32)sc(C(N)=O)c1C` (stereo unspecified) as the compound, how does the B-score read?
**A.** -4.67 (active)

**Q.** Which B-score does the source give for `COc1ccc(N2CCN(C(=O)CN3C(=O)COc4ccccc43)CC2)cc1` here?
**A.** inactive

**Q.** `CCCCCC1CCC(c2nnc(SCC(C)=O)o2)CC1` (stereo unspecified) was tested. Which B-score did it give?
**A.** inactive

**Q.** With `COCc1nnc(NC(=O)c2ccc3c(c2)OCO3)s1` as the compound, how does the B-score read?
**A.** -5.8 (active)

**Q.** With `CN1C(C(=O)NCC2CC2)CC2Cn3c(nc4ccccc43)C21` (stereo unspecified) as the compound, how does the B-score read?
**A.** inactive

**Q.** Which B-score does the source give for `CCOC(=O)Nc1ccc2c(c1)N(C(=O)CN1CCN3CCCC3C1)c1ccccc1CC2` (stereo unspecified) here?
**A.** inactive

**Q.** With `O=C(Nc1ncccc1O)c1ccc(S(=O)(=O)N2CCCCCC2)cc1` as the compound, how does the B-score read?
**A.** inactive

**Q.** Which B-score does the source give for `COc1cc(CCC(=O)OCC(=O)Nc2cccc(S(N)(=O)=O)c2)cc(OC)c1OC` here?
**A.** inactive

**Q.** With `CC1(C(=O)NNC(=S)NCC2CCCO2)CC1(Cl)Cl` (stereo unspecified) as the compound, how does the B-score read?
**A.** -5.39 (active)

**Q.** `Cc1ccc2cc(/C=N/NC(=O)[C@@H]3CCCN3)c(Cl)nc2c1` was tested. Which B-score did it give?
**A.** inactive

**Q.** For `COc1cc(C(C)=O)ccc1OC(=O)CN1C(=O)c2ccccc2C1=O`, which B-score is on record?
**A.** inactive

**Q.** With `CCOc1ccc(NC(=O)CCNC(=O)c2ccc(Br)cc2)cc1` as the compound, how does the B-score read?
**A.** -4.98 (active)

**Q.** Which B-score does the source give for `Clc1ccc(C=NC23CN4CN(CN(C4)C2)C3)cc1` here?
**A.** -6.85 (active)

**Q.** With `CCn1c(SCC(=O)Nc2cc(C)ccc2C)nnc1-c1cnccn1` as the compound, how does the B-score read?
**A.** inactive

**Q.** `COc1ccccc1NC(=O)CCC(=O)OC(C)C(=O)c1ccccc1` (stereo unspecified) was tested. Which B-score did it give?
**A.** inactive

**Q.** With `COc1ccccc1C(=O)Nc1nc2nc(-c3ccccc3)cc(=O)n2[nH]1` as the compound, how does the B-score read?
**A.** inactive

**Q.** Which B-score does the source give for `Cc1ccc(NC(=O)CN2CCC3(O)CCCCC3C2c2ccc3c(c2)OCO3)c(C)c1` (stereo unspecified) here?
**A.** inactive
